A selection: hits, their analogues and other compounds. The true share with any hit is near 0.87%.
RECQ1 inh: blocks DNA unwinding by human RECQ1. P46063. RECQ1 DNA unwinding, red fluorescence kinetic read. Potency, µM (series often up to 57.3 µM), inactives show at the top dose activity, negative = inhibition, hits mostly inhibitors. hit rate 0.54% among 240,000. AID 2549;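 further: plate controls were vehicle for no effect and no enzyme for full effect; nearly all actives have a fitted effect of over 30% in size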
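50 nM RECQ1T1 preincubated 15 min with compound in Tris pH 8.0 buffer with MgCl2, DTT, Tween-20 and 2.5 ug/ml poly(dI-dC); started with 200 nM TAMRA/BHQ-2 forked duplex and 2 mM ATP. Unwinding read as fluorescence (525/598 nm), two reads 2 h apart.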
WRN inhibitor: WRN helicase (human) inhibition; Q14191; WRN helicase unwinding, fluorescent forked duplex, kinetic; Potency, µM (highest dose often 114 µM), without a hit: at the highest dose activity change, negative = inhibition, usual class: inhibitors; hit rate 0.46% among 360,000; AID 651768; further: nearly all actives have a fitted effect of over 55% in size
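WRN at 20 nM final preincubated with compound 15 min at room temperature; reaction started with 100 nM fluorophore/quencher forked duplex oligonucleotide and 2 mM ATP final. Unwinding followed kinetically by red fluorescence (ex 525, em 598 nm).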
BLM helicase inh: inhibitors of human Bloom syndrome helicase BLM. P54132. recombinant BLM DNA unwinding, fluorescence dequenching. Potency, µM (titrated, usually from 56.1 µM), without a hit: top-dose activity change, negative = inhibition, usual class: inhibitors. hit rate 0.2% among 350,000. AID 2528;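 further: plate controls were vehicle for no effect and no enzyme for full effect; nearly all actives have a fitted effect of over 35% in size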
APE1 inh-1: inhibitors of human APE1 endonuclease. recombinant APE1, TAMRA/BHQ-2 abasic DNA cleavage fluorescence. Potency, µM (series often up to 65.8 µM), without a hit: top-dose activity change, negative = inhibition, hits mostly inhibitors. hit rate 0.35% among 350,000. AID 2517;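 further: plate controls were vehicle for no effect and reference inhibitor for full effect; nearly all actives have a fitted effect of over 55% in size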
Target sequence (P27695 whole entry, looked up): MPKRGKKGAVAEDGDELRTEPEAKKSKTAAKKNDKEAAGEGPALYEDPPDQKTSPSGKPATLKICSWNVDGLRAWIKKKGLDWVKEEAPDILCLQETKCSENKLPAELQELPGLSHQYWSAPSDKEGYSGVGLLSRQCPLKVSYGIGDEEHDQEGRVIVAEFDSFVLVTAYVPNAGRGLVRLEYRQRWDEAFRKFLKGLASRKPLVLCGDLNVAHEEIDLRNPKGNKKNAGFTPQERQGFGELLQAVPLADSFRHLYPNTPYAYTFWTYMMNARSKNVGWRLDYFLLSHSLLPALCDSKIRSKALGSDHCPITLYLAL
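Enzyme (0.75 nM final) and test compound are incubated 15 min at room temperature before adding 50 nM quenched THF abasic-site duplex. Cleavage dequenches TAMRA, followed at 525/598 nm over three reads one minute apart.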
FEN1 inhibitor: inhibitors of human flap endonuclease 1; hit rate 0.35% among 390,000; Potency, µM (doses to about 114 µM), without a hit: at the highest dose activity change, negative = inhibition, most hits filed as inhibitors; Recombinant FEN1 flap cleavage, fluorescence, 15 min; P39748; further: nearly all actives have a fitted effect of over 65% in size
Target sequence (P39748 whole entry, looked up): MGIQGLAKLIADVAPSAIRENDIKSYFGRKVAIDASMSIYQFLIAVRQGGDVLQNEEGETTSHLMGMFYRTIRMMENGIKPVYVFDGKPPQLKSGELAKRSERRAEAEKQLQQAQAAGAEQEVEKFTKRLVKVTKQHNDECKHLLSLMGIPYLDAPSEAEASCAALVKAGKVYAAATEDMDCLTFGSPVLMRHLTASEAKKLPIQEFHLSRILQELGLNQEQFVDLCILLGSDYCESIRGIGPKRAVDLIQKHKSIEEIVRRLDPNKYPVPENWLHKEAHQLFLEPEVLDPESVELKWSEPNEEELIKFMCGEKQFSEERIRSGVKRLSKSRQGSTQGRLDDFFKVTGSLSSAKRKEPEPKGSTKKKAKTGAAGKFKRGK
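FEN1 at 10 nM, compound pretreatment for 15 min (room temperature), 50 nM final substrate to initiate; endpoint reads at 0 and 15 min; DMSO-only plates used as vehicle background.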
APE1 dye cs: DNA dye displacement counter-screen activity; hit rate 7% among 480; DNA fluorescent dye displacement counterscreen, fluorescence; shares compounds with APE1 inh-1; Potency, µM (highest dose often 28.5 µM), for inactives: at the top dose activity change, negative = inhibition, hits mostly inhibitors;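 further: loss of thiazole orange fluorescence as the dye is displaced from duplex DNA; 0% = ThO with dsDNA and no compound and -100% = ThO without dsDNA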
EndoIV counter: blocks E. coli endonuclease IV DNA cleavage; shares compounds with APE1 inh-1; E. coli Endo IV, fluorogenic AP-site DNA cleavage; hit rate 4% among 560; Potency, µM (titrated, usually from 27.1 µM), inactives show at the highest dose activity change, negative = inhibition, usual class: inhibitors;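 further: plate controls were uninhibited enzyme wells for no effect and no enzyme buffer wells for full effect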
APE1 inh-2: confirmation of inhibitors of human APE1 endonuclease; shares compounds with APE1 inh-1; purified APE1, fluorogenic abasic-site DNA cleavage; Potency, µM (series often up to 57.1 µM), for the others: at the top dose activity change, negative = inhibition, most hits filed as inhibitors; hit rate 44% among 750; AID 2572; further: nearly all actives have a fitted effect of over 30% in size
APE1 FP inh: compounds that displace a DNA probe from human APE1. APE1 binding to TAMRA-labelled double-stranded DNA, fluorescence polarization displacement. hit rate 7% among 480. shares compounds with APE1 inh-1. Potency, µM (titrated, usually from 28.5 µM), for inactives: at the highest dose activity, negative = inhibition, hits mostly inhibitors
An asterisk follows results filed as active; i = inactive; u = inconclusive; x = no result given; ! = a repeat was not active; [ ] = another dose, or the depositor's remark. The call rests on the fitted dose curve; in most records, active means well fitted curve in the direction sought with a large enough effect; inconclusive means small, poorly fitted or top-dose-only effect, or another doubt; inactive means no such curve, though single readings can be large; an effect the other way counts as inactive or inconclusive. Unless noted, on the % scale 0 is the no-effect control and ±100 the full control effect; potency means the concentration at half of the fitted maximal effect.

SMILES | RECQ1 inh | WRN inhibitor | BLM helicase inh | APE1 inh-1 | FEN1 inhibitor | APE1 dye cs | EndoIV counter | APE1 inh-2 | APE1 FP inh
Cc1cc(O)c(C=O)c2c1C(=O)Oc1c(COC(=O)/C=C/C(=O)O)c(O)c(C(=O)O)c(C)c1O2 | 4µM* | x | 18% | 1.3µM* | x | x | -21%[57.1 µM] | 11µM* | x
COc1cc(CC2COC(c3ccc(O)c(OC)c3)C2COC(C)=O)ccc1O (centres undefined) | 25µM* | 50µM* | 25µM* | 4µM* | 56µM* | 1% | 3% | 10µM* | -9%
O=C(Nc1ccc2oc(-c3ccncc3)nc2c1)c1ccc(F)cc1 | -5% | -28% | -18% | 5% | 16% | x | x | u | x
Cc1cccc(N(C)S(=O)(=O)c2nnc(NC(=O)C(C)Oc3ccccc3)s2)c1 (centres undefined) | x | x | -10% | x | -25% | x | x | x | x
Cc1cccnc1NC(=O)C1CCN(S(=O)(=O)c2c(C)noc2/C=C/c2ccco2)CC1 | 0% | -23% | 1% | 2% | -5% | x | x | x | x
CCn1nc(C)c2c(-c3ccccc3)cc(=O)n(C(C)C(=O)NCc3ccccc3OC)c21 (centres undefined) | x | x | -6% | x | 0% | x | x | x | x
COc1cc(OC)cc(C(=O)NCC(=O)OCC(=O)N2c3ccccc3NC(=O)C2(C)C)c1 | -2% | 0% | -6% | 5% | 1% | x | x | x | x
CC(=O)N1CCC(C(=O)Nc2ccccc2)(N(Cc2ccccc2)C(=O)c2cccnc2)CC1 | i | 14% | -2% | u | -10% | -12% | -4% | -5%[24.4 µM] | u
Cc1cc(C)nc(N2N=C(CSc3ccc(Cl)cc3)CC2=O)n1 | -6% | -29% | 0% | 2.8µM* | -13% | -10% | -1% | u | -3%
Cc1ccc(C)c(N2CCN(C(=O)c3cc4c(=O)n(Cc5ccccc5)ccc4nc3C)CC2)c1 | x | x | -8% | x | -20% | x | x | x | x
O=C(O)c1ccc(/C=C2\SC(=S)N(NC(=O)c3ccccc3)C2=O)cc1 | x | -12% | -1% | 36% | -3% | x | x | x | x
O=C(N/N=C/c1ccc2c(c1)OCO2)c1cc2ccccc2o1 | -14% | -5% | -21% | u | 5% | x | x | 40µM* | x
O=c1c(OC2OC(CO)C(O)C(O)C2OC2OC(CO)C(O)C(O)C2OC2OC(CO)C(O)C(O)C2O)c(-c2ccc(O)c(O)c2)oc2cc(O)cc(O)c12 (centres undefined) | -8% | -7% | -2% | u | -25% | -21% | 2% | 10µM* | u
CCn1cc2c(n1)-c1c(oc(C(=O)Nc3cccc(C)c3C)c1C)CC2 | x | x | 0% | x | 0% | x | x | x | x
CN(CC(=O)NC(=O)NCc1ccco1)Cc1nc2ccccc2c(=O)[nH]1 | -30% | u | u | 20µM* | -20% | u | 9% | u | u
O=c1c(O)cc(C2Oc3cc(O)cc(O)c3CC2O)cc2c(C3Oc4cc(O)cc(O)c4CC3O)cc(O)c(O)c12 (centres undefined) | 3.2µM* | x | 28µM* | 0.5µM* | x | x | u | 2.5µM* | x
CCC(=O)N(C)/C=C1\Sc2ccccc2C1=O | -4% | -3% | 0% | -1% | -5% | x | x | x | x
CC1=NN(c2ccccc2)C(=O)/C1=C/c1cccs1 | 1% | u | 2% | -2% | u | x | x | x | x
COc1ccc(C=C(C#N)C(=O)c2ccccc2)cc1 | x | -12% | x | x | x | x | x | x | x
O=c1c(O)c(-c2ccc(O)cc2O)oc2cc(O)cc(O)c12 | 7.1µM* | x | -10% | 14µM* | 28µM* | x | 5%[57.1 µM] | -24% | x
COc1ccc(C(=O)N/C(=C\c2ccc([N+](=O)[O-])cc2)C(=O)NC(CCSC)C(=O)O)cc1 (centres undefined) | 5% | 10% | -1% | -2% | 8% | x | x | x | x
Cc1cc(N)n(-c2ccc(Oc3ccccc3)c(S(=O)(=O)O)c2)n1 | 3% | -36% | 3% | 35µM* | 7% | -4% | 2% | u | 12%
CC(=O)c1ccc(NC(=O)c2nn(C)c3c2COc2ccccc2-3)cc1 | x | x | -8% | x | -1% | x | x | x | x
CCc1cccc(C)c1NC(=O)c1ccc2c(c1)CCN2S(=O)(=O)c1ccc(Cl)cc1 | x | x | -5% | x | -10% | x | x | x | x
CCn1cc(C(=O)OC(C)C(=O)Nc2c(C)n(C)n(-c3ccccc3)c2=O)c(=O)c2ccc(C)nc21 (centres undefined) | i | 2% | 0% | 8% | 0% | x | x | x | x
SMILES | RECQ1 inh | WRN inhibitor | BLM helicase inh | APE1 inh-1 | FEN1 inhibitor | APE1 dye cs | EndoIV counter | APE1 inh-2 | APE1 FP inh
Cc1cccc(OC(=O)Cn2c(C(F)(F)F)nc3ccccc32)c1 | 0% | 1% | -2% | 35µM* | -8% | -6% | 3% | u | -90%
CC1(CC(=O)N/N=C/c2cc([N+](=O)[O-])c(O)cc2O)OCCO1 | -27% | u | -10% | 14µM* | -32% | u | -4% | 13µM* | u
O=C(N/C=C/c1ccco1)OCc1ccccc1 | -12% | -4%[11.6 µM] | -14% | u | 7% | x | x | x | x
Cc1ccc(NC(=O)CSc2nc(N)cc(=O)[nH]2)cc1Cl | -28% | 2% | -4% | 35µM* | 2% | u | 0% | -5%[24.4 µM] | -4%
O=C(Nc1cccc(OCc2cc(=O)n3ccccc3n2)c1)Nc1cccc(C(F)(F)F)c1 | x | x | -6% | x | -2% | x | x | x | x
Nc1ccc(Cc2ccc(N)c(C(=O)O)c2)cc1C(=O)O | -4% | -5% | -1% | 7% | 4% | x | x | x | x
CCN(CC)Cc1cc(O)c(CN(CC)CC)cc1O | 25µM* | 50µM* | -2% | 6.3µM* | u | x | x | u | x
Cc1ccc(Cl)cc1NC(=O)Cn1c(SCC(=O)NCc2ccccc2)nc2ccccc21 | x | x | -3% | x | -3% | x | x | x | x
O=C(O)c1ccc(COc2ccccc2/C=C2/NC(=O)N(c3cccc(Cl)c3)C2=O)cc1 | u | u | 20µM* | u | 56µM* | x | x | 16µM* | x
NC(=O)c1ccc2c(=O)n3c(-c4cc(Cl)c(N)c(Cl)c4)csc3nc2c1 | u | -35% | -7% | -4% | u | x | x | -26% | x
COc1ccc(C)cc1N(C)C(=O)c1sc2nc3n(c(=O)c2c1C)CCCCC3 | x | x | -6% | x | -13% | x | x | x | x
O=Cc1ccc(-c2cccs2)s1 | x | -8% | x | x | 0% | x | x | x | x
Cc1ccc(-n2cnc3cc(C(=O)NC4CCCCCC4)ccc32)c(C)c1 | x | x | -10% | x | 4% | x | x | x | x

Compound activity (PubChem)
